Legend:
Experiment in all cases: log2 ratio of Biotin-Ahx-Ub-VS probe labelling (fragment/DMSO); higher = less target engagement (more negative = stronger competition), active = hit call of the paper (q ≤ 0.05, log2 ratio ≤ -1)
Details in all cases: compound concentration: 200 uM; treatment time: 3 h
[1] = target: T1, OTUD6B (UniProt Q8N6M0)
T1 sequence (whole entry): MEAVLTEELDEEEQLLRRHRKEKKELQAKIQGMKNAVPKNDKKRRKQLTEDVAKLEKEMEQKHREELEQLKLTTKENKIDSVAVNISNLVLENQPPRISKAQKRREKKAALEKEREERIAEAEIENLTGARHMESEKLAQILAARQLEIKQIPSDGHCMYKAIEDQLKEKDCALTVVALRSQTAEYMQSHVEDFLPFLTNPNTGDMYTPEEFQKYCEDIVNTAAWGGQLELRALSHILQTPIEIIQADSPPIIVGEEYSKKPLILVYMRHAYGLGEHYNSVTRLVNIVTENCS
Summary of the method: (§1)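 Using Biotin-Ahx-Ub-VS at 0.5 µM final for 1 h, DUBs were labelled in HEK293T lysate (495 µg per sample) that had first been treated in triplicate with fragment at 200 µM or vehicle for 3 h. NeutrAvidin enrichment, LysC and trypsin digestion and diaPASEF LC-MS/MS followed. Spectronaut label-free quantities were global-median-normalised. Values are average log2 fragment/vehicle ratios by unpaired t-test, using proteins with ≥2 unique peptides.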

[2] = target: T2, OTUD7B (UniProt Q6GQQ9)
T2 sequence (whole entry): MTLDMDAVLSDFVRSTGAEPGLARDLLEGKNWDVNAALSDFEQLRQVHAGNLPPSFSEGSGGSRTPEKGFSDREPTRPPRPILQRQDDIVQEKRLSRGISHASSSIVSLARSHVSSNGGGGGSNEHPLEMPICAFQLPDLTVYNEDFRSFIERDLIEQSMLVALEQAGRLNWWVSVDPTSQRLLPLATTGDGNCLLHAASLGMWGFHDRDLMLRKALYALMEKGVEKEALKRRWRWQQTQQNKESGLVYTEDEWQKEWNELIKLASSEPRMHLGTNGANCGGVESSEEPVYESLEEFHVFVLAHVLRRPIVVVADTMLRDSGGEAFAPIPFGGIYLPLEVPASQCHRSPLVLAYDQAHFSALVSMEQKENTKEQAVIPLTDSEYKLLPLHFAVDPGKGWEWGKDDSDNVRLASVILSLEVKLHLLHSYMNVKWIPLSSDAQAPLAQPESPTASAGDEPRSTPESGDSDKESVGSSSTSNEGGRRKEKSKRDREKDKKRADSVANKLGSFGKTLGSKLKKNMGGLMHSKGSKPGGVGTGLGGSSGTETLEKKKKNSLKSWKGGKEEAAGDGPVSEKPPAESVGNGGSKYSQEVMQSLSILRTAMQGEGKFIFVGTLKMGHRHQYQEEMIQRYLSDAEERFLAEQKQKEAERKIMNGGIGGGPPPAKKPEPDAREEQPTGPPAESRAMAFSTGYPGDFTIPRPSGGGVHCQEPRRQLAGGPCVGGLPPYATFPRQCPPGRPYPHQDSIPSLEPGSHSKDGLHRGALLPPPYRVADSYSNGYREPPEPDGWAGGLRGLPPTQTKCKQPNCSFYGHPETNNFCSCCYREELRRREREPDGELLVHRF
Summary of the method: as §1

[3] = target: PRPF8 (UniProt Q6P2Q9)
Summary of the method: as §1

[4] = target: T3, PSMD7 (UniProt P51665)
T3 sequence (whole entry): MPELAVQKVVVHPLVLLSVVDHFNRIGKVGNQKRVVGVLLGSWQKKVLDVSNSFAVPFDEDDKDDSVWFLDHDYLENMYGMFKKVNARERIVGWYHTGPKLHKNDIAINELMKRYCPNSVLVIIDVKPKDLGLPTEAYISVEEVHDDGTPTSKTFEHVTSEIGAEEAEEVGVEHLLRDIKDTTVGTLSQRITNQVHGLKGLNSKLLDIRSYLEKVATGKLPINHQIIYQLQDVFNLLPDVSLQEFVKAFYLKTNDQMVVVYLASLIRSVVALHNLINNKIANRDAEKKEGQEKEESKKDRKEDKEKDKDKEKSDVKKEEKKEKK
Summary of the method: as §1

[5] = target: UCHL1 (UniProt P09936)
Sequence of UCHL1 (P09936 whole entry, looked up): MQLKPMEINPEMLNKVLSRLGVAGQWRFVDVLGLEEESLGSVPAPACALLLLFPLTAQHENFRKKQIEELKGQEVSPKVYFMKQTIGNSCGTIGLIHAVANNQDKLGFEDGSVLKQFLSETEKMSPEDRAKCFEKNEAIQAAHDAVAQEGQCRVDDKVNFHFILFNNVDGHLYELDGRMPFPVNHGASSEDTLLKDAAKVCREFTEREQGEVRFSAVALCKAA
Summary of the method: as §1

[6] = target: T4, UCHL3 (UniProt P15374)
T4 sequence (whole entry): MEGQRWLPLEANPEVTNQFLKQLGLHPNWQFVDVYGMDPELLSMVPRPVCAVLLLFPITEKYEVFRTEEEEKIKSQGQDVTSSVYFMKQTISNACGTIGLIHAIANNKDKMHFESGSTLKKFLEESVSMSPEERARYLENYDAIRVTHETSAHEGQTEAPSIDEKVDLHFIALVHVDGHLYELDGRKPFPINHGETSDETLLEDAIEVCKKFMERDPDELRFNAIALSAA
Summary of the method: as §1

[7] = target: T5, UCHL5 (UniProt Q9Y5K5)
T5 sequence (whole entry): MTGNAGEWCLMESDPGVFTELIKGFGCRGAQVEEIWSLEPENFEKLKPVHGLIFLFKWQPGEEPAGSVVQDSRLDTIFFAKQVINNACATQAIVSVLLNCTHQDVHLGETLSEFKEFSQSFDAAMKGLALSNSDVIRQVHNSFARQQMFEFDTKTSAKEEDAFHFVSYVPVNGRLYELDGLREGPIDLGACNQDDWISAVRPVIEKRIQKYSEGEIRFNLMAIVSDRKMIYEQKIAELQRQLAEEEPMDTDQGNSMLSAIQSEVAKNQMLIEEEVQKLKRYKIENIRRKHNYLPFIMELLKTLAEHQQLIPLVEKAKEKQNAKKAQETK
Summary of the method: as §1

[8] = target: USP10 (UniProt Q14694)
Sequence of USP10 (Q14694 whole entry): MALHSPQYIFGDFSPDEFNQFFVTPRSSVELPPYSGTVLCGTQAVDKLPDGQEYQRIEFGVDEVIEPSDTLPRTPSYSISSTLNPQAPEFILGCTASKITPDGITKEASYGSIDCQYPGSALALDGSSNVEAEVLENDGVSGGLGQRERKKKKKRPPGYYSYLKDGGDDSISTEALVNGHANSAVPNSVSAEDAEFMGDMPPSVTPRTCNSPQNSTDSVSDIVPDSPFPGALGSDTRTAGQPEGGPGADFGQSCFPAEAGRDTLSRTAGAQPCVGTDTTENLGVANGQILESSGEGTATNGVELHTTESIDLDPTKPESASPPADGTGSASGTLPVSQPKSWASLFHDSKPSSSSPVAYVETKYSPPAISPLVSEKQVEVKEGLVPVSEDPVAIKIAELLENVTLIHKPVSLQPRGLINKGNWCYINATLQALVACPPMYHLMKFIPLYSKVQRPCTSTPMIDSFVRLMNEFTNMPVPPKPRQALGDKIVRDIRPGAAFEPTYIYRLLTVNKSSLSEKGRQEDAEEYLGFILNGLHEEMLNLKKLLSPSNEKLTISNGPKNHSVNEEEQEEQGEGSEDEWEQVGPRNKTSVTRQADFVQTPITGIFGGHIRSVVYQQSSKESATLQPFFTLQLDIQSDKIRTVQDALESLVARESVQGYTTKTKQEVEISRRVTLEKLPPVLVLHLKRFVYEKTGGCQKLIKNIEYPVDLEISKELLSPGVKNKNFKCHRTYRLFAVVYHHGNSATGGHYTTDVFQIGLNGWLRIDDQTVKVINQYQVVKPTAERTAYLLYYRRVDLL
Summary of the method: as §1

[9] = target: T6, USP15 (UniProt Q9Y4E8)
T6 sequence (whole entry): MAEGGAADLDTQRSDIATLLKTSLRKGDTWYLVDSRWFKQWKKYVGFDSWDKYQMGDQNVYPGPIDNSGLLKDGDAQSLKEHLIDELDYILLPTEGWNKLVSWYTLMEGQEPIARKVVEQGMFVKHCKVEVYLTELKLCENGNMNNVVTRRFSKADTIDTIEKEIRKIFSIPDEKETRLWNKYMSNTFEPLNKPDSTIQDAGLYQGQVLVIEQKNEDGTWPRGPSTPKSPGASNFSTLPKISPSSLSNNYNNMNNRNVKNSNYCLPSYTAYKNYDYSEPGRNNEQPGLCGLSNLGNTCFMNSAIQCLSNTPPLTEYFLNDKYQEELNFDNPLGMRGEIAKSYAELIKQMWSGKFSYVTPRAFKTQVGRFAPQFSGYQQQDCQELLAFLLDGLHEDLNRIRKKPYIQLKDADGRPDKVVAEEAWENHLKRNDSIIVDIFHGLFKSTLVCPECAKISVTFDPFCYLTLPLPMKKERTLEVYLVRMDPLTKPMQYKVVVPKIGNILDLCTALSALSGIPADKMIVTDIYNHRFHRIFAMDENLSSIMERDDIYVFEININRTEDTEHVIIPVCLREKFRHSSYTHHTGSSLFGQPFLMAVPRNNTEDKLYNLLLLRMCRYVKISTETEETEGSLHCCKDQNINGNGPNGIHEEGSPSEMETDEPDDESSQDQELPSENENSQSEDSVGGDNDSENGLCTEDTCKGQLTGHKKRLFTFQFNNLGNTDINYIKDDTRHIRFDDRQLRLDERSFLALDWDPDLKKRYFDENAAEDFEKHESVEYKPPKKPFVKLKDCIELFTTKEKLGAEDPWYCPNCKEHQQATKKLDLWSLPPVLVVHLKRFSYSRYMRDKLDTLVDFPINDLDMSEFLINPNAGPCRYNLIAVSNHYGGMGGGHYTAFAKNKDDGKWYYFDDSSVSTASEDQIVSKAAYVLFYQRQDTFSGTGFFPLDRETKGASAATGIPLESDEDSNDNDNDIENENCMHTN
Summary of the method: as §1

[10] = target: USP16 (UniProt Q9Y5T5)
Sequence of USP16 (Q9Y5T5 whole entry, looked up): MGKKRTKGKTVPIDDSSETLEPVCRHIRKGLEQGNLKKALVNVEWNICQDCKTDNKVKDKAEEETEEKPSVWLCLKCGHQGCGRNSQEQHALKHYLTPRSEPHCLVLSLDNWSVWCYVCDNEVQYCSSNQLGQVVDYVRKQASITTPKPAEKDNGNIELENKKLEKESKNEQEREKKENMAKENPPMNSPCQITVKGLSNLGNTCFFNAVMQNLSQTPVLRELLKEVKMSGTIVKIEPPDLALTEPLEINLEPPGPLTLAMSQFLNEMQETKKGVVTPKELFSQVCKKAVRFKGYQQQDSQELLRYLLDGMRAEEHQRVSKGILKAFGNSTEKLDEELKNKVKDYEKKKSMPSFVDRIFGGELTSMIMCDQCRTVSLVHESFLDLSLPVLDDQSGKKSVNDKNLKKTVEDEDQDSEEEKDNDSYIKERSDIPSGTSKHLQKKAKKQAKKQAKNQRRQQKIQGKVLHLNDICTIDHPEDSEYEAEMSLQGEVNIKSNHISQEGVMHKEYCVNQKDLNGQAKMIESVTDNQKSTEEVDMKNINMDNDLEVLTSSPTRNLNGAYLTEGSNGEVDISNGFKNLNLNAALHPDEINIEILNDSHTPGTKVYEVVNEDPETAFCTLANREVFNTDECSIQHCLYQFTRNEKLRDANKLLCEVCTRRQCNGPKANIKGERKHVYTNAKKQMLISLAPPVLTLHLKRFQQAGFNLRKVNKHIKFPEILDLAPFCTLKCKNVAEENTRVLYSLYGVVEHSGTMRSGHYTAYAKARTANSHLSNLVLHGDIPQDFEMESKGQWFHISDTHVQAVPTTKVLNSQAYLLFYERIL
Summary of the method: as §1

Measured: log2 ratio of Biotin-Ahx-Ub-VS probe labelling

Cc1cccc(NC(=O)CCl)c1C
active: [6] -1.39
inactive: [1] -0.273 | [2] -0.61 | [3] 0.0787 | [4] -0.631 | [5] -0.766 | [7] -0.0693 | [8] -0.292 | [9] -0.43 | [10] -0.691
